Assay results taken from PubChem BioAssay (EPA / NIEHS).
Calls of active or inactive are those of the source. Rule for the calls: active = hit-call score of the fitted dose curve at least 0.9, where 1 is the maximum; inactive = score below 0.9.

read-out: Cytochrome P450 (CYP24A1), CYP24A1 (gene 1591); assay: LTEA_HepaRG_CYP24A1: Life Technologies and Expression Analysis (LTEA) Assay for Cytochrome P450 (CYP24A1) using HepaRG (AID 2283478); settings: mRNA level, 48 h; actives raise or lower the signal
Experimental: LTEA_HepaRG is a cell based, multiplexed-readout assay that uses HepaRG, a human liver cell line, with measurements taken at 48 hours after chemical dosing on a 96-well plate.LTEA_HepaRG_CYP24A1 is one of 102 assay component(s) measured in the LTEA HepaRG cell culture assay. It is a marker of NR mediated metabolism.Data from the assay component LTEA_HepaRG_CYP24A1 was analyzed into 1 endpoint. This assay endpoint, LTEA_HepaRG_CYP24A1, was analyzed with bidirectional fitting relative to DMSO as the negative control and baseline of activity. Using a type of inducible reporter, measures of mRNA induction for gain or loss-of-signal activity can be used to understand regulation of transcription factor activity. To generalize the intended target to other relatable targets, this assay endpoint is annotated to the cyp intended target family, where the subfamily is xenobiotic metabolism.
A total of 1060 chemcials from the ToxCast library were tested in eight-point concentration-response experiments. Cell culture and cytotoxicity assays were conducted at Thermo Fisher Scientific's Custom Services facility (Madison, WI). A single lot of human HepaRG cells (Thermo Fisher Scientific, Frederick, MD) was used for the cell culture experiments. 96-well format collagen type I coated plates of human HepaRG cells were prepared using established methods. Briefly, cryopreserved HepaRG cells were thawed, plated at a density of approximately 100,000 cells/well in HepaRG Thaw, Plate, and General Purpose media (HPRG770, Thermo Fisher Scientific), and incubated for 48 hours. 0.5% DMSO was selected as vehicle control to balance the requisite need of DMSO in HepaRG cultures to maintain differentiation (for example, baseline metabolism, proportions of hepatocytes vs. cholangiocytes), while enabling further hepatic receptor pathway activation (for example, PXR and CAR) in response to chemical exposure. 48 hours after plating, the culture medium was replaced with HepaRG Serum-Free Incudtion Media. Cells were exposed to each test chemical in duplicate and maintained in CO2 incubators for another 48 hours. Chemical plates were thawed to room temperature and 200x concentrations of treatment groups were prepared. 8-point conentration-reponse curves were made with the highest exposure at 100 uM, followed by half-log dilutions, all in 0.5% DMSO. Each test plate contained variouse controls, induction positive controls (1mM phenobarbital), cytotoxicity positive controls ([…] aflatoxin B1), vehicle controls (0.5% DMSO), and total lysis controls (0.5% DMSO). Cell morphology images were taken using an Essen IncuCyte FLR automated microscope, with six 96-well plates imaged in about 24 minutes. Images were captured and exported and JPEG files. Spent culture media was transfered to black-well plates for the LDH assay, and remaining media was sorted at -80 C for later use. Cells were treated with RLT buffer and frozen until shipped for gene expression analysis. Total RNA was isolated from the cell suspension in 75 uL of Buffer RLT (Qiagen, Germantown, MD 20874) by Quintiles/Expression Analysis (Durham, NC) using a custom isolation procedure. Total RNA from each plate well was transferred to a preamplification plate. Fluidigm's 96.96 Dynamic ArrayTM (Fluidigm, Amsterdam, the Netherlands) technology was used for gene expression analyses by quantitative reverse transcription polymerase chain reaction (qRT-PCR, performed by Quintiles/Expression Analysis, Durham, NC)89. Standard TaqManTM Assays (Applied Biosystems/ThermoFisher Scientific, Foster City, CA) were used to assess the expression of 93 genes selected based on their selectivity and sensitivity to important hepatic receptors known to be modulated by environmental chemicals; importance in human hepatocyte functionality; and hepatotoxicity. […]

Compound	outcome
CCN1CCC2(CC1)COc1cc3c(cc12)N(C(=O)c1ccc(-c2ccc(-c4nnc(C)o4)cc2C)cc1)CC3	inactive
Cn1sc(Cl)cc1=O	inactive
O=C(O)C(F)(F)C(F)(F)C(F)(F)C(F)(F)C(F)(F)C(F)(F)C(F)(F)C(F)(F)C(F)(F)C(F)(F)F	inactive
O=C(O)C(Cl)(Cl)Cl	inactive
CC(C)(C)CC(C)(C)c1ccc(O)cc1	inactive
CCOP(=S)(OCC)Oc1nc(Cl)c(Cl)cc1Cl	inactive
NC(=O)O	inactive
ClCC(Cl)CCl	inactive
O=c1[nH]c(=O)[nH]c(=O)[nH]1	inactive
CC(C)(c1ccccc1)c1ccc(O)c(C(C)(C)c2ccccc2)c1	inactive
CCCCCCCCc1ccc(O)cc1	inactive
CC12CC1(C)C(=O)N(c1cc(Cl)cc(Cl)c1)C2=O (centres undefined)	inactive
O=[N+]([O-])c1ccc(O)c([N+](=O)[O-])c1	inactive
C[C@]12CCC(=O)C[C@@H]1CC[C@@H]1[C@@H]2CC[C@]2(C)[C@@H](O)CC[C@@H]12	inactive
CC(C)(C)c1cc(O)ccc1O	inactive
Cc1ccccc1N	inactive
Oc1cccc2cccnc12	inactive
ClC1(Cl)C2(Cl)C3(Cl)C4(Cl)C(Cl)(Cl)C5(Cl)C3(Cl)C1(Cl)C5(Cl)C24Cl (centres undefined)	inactive
COc1cc(-c2ccc(N)c(OC)c2)ccc1N	inactive
CC(C)(OO)c1ccccc1	inactive
O=C(O)C(F)(F)C(F)(F)C(F)(F)C(F)(F)C(F)(F)C(F)(F)F	inactive
C=CC(=O)OCCCCCC(C)C	inactive
CCC(=O)C(CC(C)N(C)C)(c1ccccc1)c1ccccc1 (centres undefined)	inactive
CC(=O)[O][Hg][c]1ccccc1	inactive
O=C1C2(Cl)C3(Cl)C4(Cl)C(Cl)(Cl)C5(Cl)C3(Cl)C1(Cl)C5(Cl)C24Cl (centres undefined)	inactive
CN(C)N=O	inactive
CCC(C)(C)c1ccc(O)c(C(C)(C)CC)c1	inactive
O=C(Nc1ccc2[nH]ccc2c1)c1cc2cc(F)ccc2n1Cc1cccc(F)c1	inactive
C=C(C)C(=O)[O][Sn]([CH2]CCC)([CH2]CCC)[CH2]CCC	inactive
